Data published in the supplement of paper PMC10849652.
Of roughly 7,900 targets only a part is listed; those with a hit were picked by preference. About 0.6% of all pairs of compound and target were hits.

Key:
Experiment in all cases: log2 fold change, soluble protein after heating vs DMSO (PISA); higher = thermal stabilisation; K562 cells, 10 uM, 30 min; active = over 0.2 and 3.5 SD of the protein, either way, in both replicates (recomputed)
[1] = compound: C1=CC=C(C=C1)[C@H](COC2=CC3=C(C=C2)NC(=O)N3)NC(=O)C4=CC=CN(C4=O)CC5=CC(=C(C=C5)F)F
Procedure, shortened: (§1)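 K562 cells at 2×10^6 cells/mL were treated with 10 μM compound for 30 min. Aliquots were heated for 3 min across 48°C-58°C, pooled, and extracted in PBS with 0.5% NP-40 at 4°C; soluble protein was the supernatant after 21,000xg for 90 min. Soluble protein was quantified by TMTpro 16plex LC-MS/MS with channel sums equalised, and reported as log2 fold change in thermal stability against DMSO controls, with values from duplicates.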

[2] = compound: CC1=C(SC2=C1C(=N[C@H](C3=NN=C(N32)C)CC(=O)N)C4=CC=C(C=C4)Cl)C
Procedure, shortened: as §1

[3] = compound: CC1=C2C(=CC=C1)N=C(N(C2=O)C3=CC=CC=C3C)CN4C=NC5=C(N=CN=C54)N
Procedure, shortened: as §1

[4] = compound: Cc1sc2c(c1C)C(c1ccc(Cl)cc1)=N[C@@H](CC(=O)OC(C)(C)C)c1nnc(C)n1-2
Procedure, shortened: as §1

[5] = compound: c1ccc([C@@H]2C[C@H]2NC2CCNCC2)cc1
Procedure, shortened: as §1

Measured: log2 fold change

MSH3 (UniProt P20585)
inactive: [1] 0.008 | [2] 0.085 | [3] 0.052 | [4] -0.028 | [5] -0.087

NMT2 (UniProt O60551)
inactive: [1] -0.045 | [2] 0.053 | [3] 0.092 | [4] 0.026 | [5] -0.107

NARS2 (UniProt Q96I59)
UniProt Q96I59, sequence (Q96I59 whole entry, looked up): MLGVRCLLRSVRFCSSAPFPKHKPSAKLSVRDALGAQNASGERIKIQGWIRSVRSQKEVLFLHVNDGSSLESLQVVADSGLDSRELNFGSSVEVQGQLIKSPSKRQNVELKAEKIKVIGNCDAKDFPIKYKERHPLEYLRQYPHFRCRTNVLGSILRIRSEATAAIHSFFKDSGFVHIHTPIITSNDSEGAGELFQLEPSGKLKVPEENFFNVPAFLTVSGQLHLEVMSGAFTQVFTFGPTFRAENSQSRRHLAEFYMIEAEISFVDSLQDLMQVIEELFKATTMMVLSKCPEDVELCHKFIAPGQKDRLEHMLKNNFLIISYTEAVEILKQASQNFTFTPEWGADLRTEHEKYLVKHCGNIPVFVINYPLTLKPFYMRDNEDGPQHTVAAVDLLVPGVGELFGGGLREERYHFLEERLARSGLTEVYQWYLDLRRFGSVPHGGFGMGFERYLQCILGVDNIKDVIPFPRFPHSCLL
inactive: [1] 0 | [2] 0.057 | [3] 0.059 | [4] 0 | [5] -0.027

NMT1 (UniProt P30419)
inactive: [1] 0 | [2] 0.032 | [3] -0.001 | [4] 0.076 | [5] -0.018

MLST8 (UniProt Q9BVC4)
UniProt Q9BVC4, sequence (Q9BVC4 whole entry, looked up): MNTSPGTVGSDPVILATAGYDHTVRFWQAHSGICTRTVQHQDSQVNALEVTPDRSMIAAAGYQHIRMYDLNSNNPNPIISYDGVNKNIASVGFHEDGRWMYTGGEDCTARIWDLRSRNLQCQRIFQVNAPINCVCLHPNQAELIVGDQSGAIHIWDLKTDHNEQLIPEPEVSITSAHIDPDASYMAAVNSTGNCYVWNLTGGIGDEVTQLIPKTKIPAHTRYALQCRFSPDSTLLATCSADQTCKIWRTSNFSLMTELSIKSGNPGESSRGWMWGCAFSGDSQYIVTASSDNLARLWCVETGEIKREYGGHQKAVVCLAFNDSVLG
inactive: [1] -0.038 | [2] 0.062 | [3] 0.082 | [4] -0.05 | [5] -0.071

NFE2 (UniProt Q16621)
UniProt Q16621, sequence (Q16621 whole entry, looked up): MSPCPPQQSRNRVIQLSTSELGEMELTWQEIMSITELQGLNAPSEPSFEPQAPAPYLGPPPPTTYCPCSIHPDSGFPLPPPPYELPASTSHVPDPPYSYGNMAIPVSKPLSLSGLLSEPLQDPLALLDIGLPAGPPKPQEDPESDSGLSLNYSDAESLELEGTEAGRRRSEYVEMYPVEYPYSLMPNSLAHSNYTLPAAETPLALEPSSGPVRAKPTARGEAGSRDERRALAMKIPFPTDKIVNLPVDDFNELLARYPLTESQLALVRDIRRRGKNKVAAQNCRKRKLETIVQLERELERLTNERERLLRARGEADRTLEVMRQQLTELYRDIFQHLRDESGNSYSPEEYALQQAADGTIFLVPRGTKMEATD
inactive: [1] 0.054 | [2] -0.004 | [3] 0.12 | [4] 0.087 | [5] 0.145

MRPL46 (UniProt Q9H2W6)
inactive: [1] 0 | [2] -0.1 | [3] -0.037 | [4] 0.009 | [5] 0.026

NCKAP1 isoform 2 (UniProt Q9Y2A7)
inactive: [1] -0.037 | [2] 0.035 | [3] 0.003 | [4] 0.007 | [5] -0.004

NRF1 isoform 4 (UniProt Q16656)
UniProt Q16656, sequence (Q16656 whole entry, looked up): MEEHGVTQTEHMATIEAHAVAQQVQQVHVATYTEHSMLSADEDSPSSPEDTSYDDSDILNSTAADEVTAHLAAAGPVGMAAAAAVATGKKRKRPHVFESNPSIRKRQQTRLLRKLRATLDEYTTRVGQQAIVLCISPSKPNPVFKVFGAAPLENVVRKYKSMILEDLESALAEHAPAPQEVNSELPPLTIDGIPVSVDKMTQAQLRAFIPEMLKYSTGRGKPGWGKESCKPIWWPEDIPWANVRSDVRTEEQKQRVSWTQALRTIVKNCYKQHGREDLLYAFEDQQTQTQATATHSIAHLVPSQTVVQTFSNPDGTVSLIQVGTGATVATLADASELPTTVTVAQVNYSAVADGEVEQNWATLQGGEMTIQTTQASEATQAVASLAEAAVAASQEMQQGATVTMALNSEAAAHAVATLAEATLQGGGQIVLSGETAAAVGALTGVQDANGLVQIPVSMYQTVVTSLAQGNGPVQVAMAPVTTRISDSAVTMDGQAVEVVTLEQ
inactive: [1] -0.045 | [2] 0.001 | [3] 0.085 | [4] -0.043 | [5] -0.039

NUP210 (UniProt Q8TEM1)
UniProt Q8TEM1, sequence (Q8TEM1 whole entry, looked up): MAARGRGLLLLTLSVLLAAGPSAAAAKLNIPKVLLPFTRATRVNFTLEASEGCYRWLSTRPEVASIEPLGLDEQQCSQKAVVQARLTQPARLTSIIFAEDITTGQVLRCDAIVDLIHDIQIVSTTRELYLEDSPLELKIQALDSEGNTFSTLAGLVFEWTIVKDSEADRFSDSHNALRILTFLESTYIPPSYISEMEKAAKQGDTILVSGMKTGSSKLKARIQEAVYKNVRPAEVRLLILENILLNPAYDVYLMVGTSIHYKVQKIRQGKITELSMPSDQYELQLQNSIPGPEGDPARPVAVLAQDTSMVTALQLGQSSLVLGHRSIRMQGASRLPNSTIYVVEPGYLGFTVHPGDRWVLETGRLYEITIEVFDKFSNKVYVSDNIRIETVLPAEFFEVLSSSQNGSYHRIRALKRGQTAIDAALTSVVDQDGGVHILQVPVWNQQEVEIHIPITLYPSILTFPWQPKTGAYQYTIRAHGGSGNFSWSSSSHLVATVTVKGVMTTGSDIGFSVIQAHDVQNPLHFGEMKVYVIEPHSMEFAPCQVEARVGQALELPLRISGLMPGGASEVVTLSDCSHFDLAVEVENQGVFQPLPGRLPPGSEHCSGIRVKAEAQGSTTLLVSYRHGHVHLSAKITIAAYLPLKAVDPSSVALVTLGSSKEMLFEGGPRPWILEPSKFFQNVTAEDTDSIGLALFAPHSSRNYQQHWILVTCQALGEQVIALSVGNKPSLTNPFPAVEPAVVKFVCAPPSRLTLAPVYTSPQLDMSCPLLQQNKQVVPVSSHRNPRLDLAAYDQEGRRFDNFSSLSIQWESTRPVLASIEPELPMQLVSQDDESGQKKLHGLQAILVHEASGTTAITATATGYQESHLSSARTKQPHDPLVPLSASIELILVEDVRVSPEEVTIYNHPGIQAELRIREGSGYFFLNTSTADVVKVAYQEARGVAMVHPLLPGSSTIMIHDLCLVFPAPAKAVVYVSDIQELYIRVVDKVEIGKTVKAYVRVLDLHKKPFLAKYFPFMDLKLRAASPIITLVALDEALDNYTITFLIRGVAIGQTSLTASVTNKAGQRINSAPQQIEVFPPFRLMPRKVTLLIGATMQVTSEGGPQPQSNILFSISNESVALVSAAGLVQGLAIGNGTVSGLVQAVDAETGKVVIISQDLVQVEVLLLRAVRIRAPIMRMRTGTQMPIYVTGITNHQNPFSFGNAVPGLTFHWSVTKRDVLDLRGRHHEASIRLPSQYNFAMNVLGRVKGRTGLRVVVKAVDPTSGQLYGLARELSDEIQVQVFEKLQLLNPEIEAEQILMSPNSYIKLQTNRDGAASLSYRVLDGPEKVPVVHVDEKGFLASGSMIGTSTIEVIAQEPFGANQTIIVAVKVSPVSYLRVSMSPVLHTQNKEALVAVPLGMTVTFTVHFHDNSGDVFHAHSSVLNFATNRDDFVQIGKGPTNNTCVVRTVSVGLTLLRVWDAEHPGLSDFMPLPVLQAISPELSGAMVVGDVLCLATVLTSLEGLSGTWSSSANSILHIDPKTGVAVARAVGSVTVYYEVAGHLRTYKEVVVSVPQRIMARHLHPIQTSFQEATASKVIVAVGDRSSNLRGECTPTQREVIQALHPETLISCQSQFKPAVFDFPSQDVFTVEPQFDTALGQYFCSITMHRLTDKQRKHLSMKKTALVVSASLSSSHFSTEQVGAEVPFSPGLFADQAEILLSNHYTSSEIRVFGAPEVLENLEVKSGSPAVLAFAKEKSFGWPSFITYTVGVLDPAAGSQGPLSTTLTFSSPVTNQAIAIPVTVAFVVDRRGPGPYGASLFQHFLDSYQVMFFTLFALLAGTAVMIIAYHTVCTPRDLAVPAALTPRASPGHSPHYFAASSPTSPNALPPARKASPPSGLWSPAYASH
inactive: [1] -0.083 | [2] 0.059 | [3] 0.037 | [4] -0.013 | [5] -0.028

NCK1 (UniProt P16333)
inactive: [1] -0.077 | [2] 0.025 | [3] 0.168 | [4] 0.044 | [5] -0.085

NOL11 (UniProt Q9H8H0)
inactive: [1] 0.007 | [2] 0 | [3] -0.008 | [4] -0.014 | [5] 0.025

MRPL47 (UniProt Q9HD33)
inactive: [1] 0.042 | [2] -0.108 | [3] -0.131 | [4] 0.087 | [5] -0.01

MTHFS (UniProt P49914)
UniProt P49914, sequence (P49914 whole entry, looked up): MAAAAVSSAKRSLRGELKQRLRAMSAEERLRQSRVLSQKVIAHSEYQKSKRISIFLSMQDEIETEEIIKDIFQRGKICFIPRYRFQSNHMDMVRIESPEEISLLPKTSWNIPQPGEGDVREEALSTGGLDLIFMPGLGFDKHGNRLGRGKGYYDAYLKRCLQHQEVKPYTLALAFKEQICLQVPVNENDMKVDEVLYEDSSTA
inactive: [1] -0.075 | [2] 0.035 | [3] -0.086 | [4] -0.023 | [5] -0.061

MIS12 (UniProt Q9H081)
UniProt Q9H081, sequence (Q9H081 whole entry, looked up): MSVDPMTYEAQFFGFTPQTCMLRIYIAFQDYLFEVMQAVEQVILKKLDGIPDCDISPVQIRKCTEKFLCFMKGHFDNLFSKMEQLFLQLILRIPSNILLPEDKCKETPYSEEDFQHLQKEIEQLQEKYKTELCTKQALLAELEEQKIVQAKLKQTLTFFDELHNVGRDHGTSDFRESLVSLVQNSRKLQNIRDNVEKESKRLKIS
inactive: [1] -0.02 | [2] 0.013 | [3] 0.064 | [4] -0.117 | [5] -0.022

OXSM (UniProt Q9NWU1)
inactive: [1] 0.072 | [2] -0.007 | [3] 0.045 | [4] -0.007 | [5] 0.036

NELFB isoform 2 (UniProt Q8WX92)
UniProt Q8WX92, sequence (Q8WX92 whole entry, looked up): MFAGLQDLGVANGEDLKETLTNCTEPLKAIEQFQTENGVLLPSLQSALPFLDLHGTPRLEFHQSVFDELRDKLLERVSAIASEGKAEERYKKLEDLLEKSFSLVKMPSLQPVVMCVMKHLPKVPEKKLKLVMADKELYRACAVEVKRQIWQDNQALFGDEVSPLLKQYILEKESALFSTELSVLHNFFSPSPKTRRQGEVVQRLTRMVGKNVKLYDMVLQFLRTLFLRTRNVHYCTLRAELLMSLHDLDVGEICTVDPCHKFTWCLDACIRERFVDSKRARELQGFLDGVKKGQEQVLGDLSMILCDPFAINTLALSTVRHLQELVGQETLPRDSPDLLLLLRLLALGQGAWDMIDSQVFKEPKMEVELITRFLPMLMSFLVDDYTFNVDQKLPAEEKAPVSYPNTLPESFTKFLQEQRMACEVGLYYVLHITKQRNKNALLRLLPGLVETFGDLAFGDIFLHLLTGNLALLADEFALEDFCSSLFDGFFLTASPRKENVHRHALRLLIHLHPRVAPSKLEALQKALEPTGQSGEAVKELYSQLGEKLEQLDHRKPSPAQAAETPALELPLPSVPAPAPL
inactive: [1] -0.098 | [2] 0.12 | [3] 0.123 | [4] -0.05 | [5] -0.023

PAFAH1B3 (UniProt Q15102)
UniProt Q15102, sequence (Q15102 whole entry, looked up): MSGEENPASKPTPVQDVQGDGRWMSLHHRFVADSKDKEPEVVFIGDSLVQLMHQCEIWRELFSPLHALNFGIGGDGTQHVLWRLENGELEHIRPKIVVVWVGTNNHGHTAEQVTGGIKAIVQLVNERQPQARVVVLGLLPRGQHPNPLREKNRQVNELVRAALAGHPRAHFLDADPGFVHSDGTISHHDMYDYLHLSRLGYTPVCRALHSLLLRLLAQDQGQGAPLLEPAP
inactive: [1] -0.076 | [2] 0.139 | [3] 0.128 | [4] -0.132 | [5] -0.096
